# Laboratory results: PubChem BioAssay (NCATS)
# Inconclusive results are not listed. The source made the active and inactive calls. Unless noted, calls come from the whole dose curve; as a rule, active = well fitted curve in the direction sought with a large enough effect; inconclusive = small, poorly fitted or top-dose-only effect, or another doubt; inactive = no such curve, though single readings can be large; an effect the other way counts as inactive or inconclusive.
# Legend:
# [1] = qHTS Assay for Lipid Storage Modulators (AID 1519; calls by dose curve; for activity change, negative = inhibition: % is set by controls: 0 for no effect and ±100 for the full control effect); conditions: Drosophila S3 cells, BODIPY lipid droplet/cell ratio, laser cytometry, cells loaded with oleic acid
# In short: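 Cells seeded at 5,000 per well were treated with compounds over a concentration series and loaded with oleic acid (400 uM, as added). Lipid droplet fluorescence (488 nm excitation, 500-530 nm channel) was read by laser-scanning cytometry and normalized to 20 uM Triacsin C.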
# [2] = qHTS drug screen for cell cycle checkpoint inhibitors in PARPi-resistant BRCA-mutant ovarian cancer cell lines. (AID 1963452; calls by dose curve); conditions: PEO1/OlaR viability, CellTiter-Glo luminescence, 96 h, stronger effect = lower value
# In short: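 PEO1, PEO4 and PEO1/OlaR ovarian cancer cells, 600 per well, exposed 96 h at 37C to a dilution series. Viability read by CellTiter-Glo luminescence, normalized to DMSO and empty wells; activity summarized as Z-AUC.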
# [3] = qHTS assay to identify inhibitors of the type 1 interferon - major histocompatibility complex class I in skeletal muscle: Counter screen cell viability and HiBit confirmation (AID 1347412); conditions: iHSKM muscle cells + IFN-b, HiBiT or CellTiter-Glo, 24 h; for activity change, negative = inhibition: at 45.9 µM (top of the series); note: potency is the fitted concentration of half-maximal effect; for all read-outs here: nearly all actives have a fitted effect of over 60% in size
# In short: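 Human myoblast knock-in line, 4.0 ng/ml IFN-beta stimulation, 24 h compound treatment. Endpoints: HiBiT lytic luminescence (HLA-B level) and CellTiter Glo (ATP). Dosing 12 concentrations, 3-fold steps, 46 uM highest final.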
# [4] = Validation of Assay for Modulators of Lamin A Splicing (AID 1459; active = well fitted curve in the direction sought with a large enough effect in the signal ratio; the % refers to the signal ratio;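 note: cells exposed to compound for two days before reading; 0% is about no effect; ratio rise marks activators and ratio drop marks inhibitors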); conditions: Lamin A splicing dual RFP/GFP fluorescence reporter; series mostly up to 9.22 µM
# In short: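 Dual-reporter HeLa S3 line (lamin A-EGFP minigene, DsRed2) treated with compounds 48 hrs, 0.5% DMSO final. Endpoint: EGFP/DsRed2 total intensity ratio from laser-scanning microplate cytometry.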
# [5] = biological target: DNA repair nuclease/redox regulator APEX1 (Homo sapiens) (UniProt P27695); assay: qHTS Validation Assay for Inhibitors of the Human Apurinic/apyrimidinic Endonuclease 1 (APE1) (AID 1705;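 note: TAMRA fluorescence gain over two minutes as APE1 cuts a quenched THF abasic duplex; % is set by controls: 0 for no effect and ±100 for the full control effect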); conditions: purified APE1 endonuclease activity, fluorescence, titration; series mostly up to 57.1 µM
# In short: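 Substrate: 50 nM final fluorophore/quencher THF-abasic duplex. Enzyme preincubated with compounds 15 min, RT. Progress derived from fluorescence difference, third minus first kinetic read.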
# [6] = Counterscreen for APE1 Inhibitors: Fluorescent Dye Displacement Validation Assay (AID 1707); conditions: fluorescent dye displacement from DNA; series mostly up to 57.1 µM;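 note: plate controls were ThO with dsDNA and no compound for no effect and ThO without dsDNA for full effect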
# In short: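 Loss of Thiazole Orange fluorescence marks promiscuous DNA binders. The dye (250 nM) is mixed with 50 nM abasic-site dsDNA in pH7.5 Tris buffer containing MgCl2, then compounds are added and emission is read once.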
# [7] = biological target: Endonuclease 4 (Escherichia coli (strain K12)) (UniProt P0A6C1); assay: Counterscreen for APE1 Inhibitors: qHTS Validation Assay for Inhibitors of Endonuclease IV (AID 1708); note: % is set by controls: 0 for no effect and ±100 for the full control effect; conditions: E. coli endonuclease IV, DNA cleavage fluorescence; series mostly up to 57.1 µM
# In short: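 Enzyme (2 nM) + compound, 15 min RT; add 50 nM TAMRA/BHQ-2 THF-site dsDNA; kinetic read ex525/em598, 3 reads/60 s; activity = read 3 − read 1. Buffer Tris pH 7.5, 50 mM NaCl, 2 mM MgCl2, DTT, Tween-20.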
# [8] = qHTS for differential inhibitors of proliferation of Plasmodium falciparum line 3D7 (AID 1876);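 note: parasite growth measured after three days of culture; 0% = vehicle wells and -100% = reference inhibitor wells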; conditions: P. falciparum 3D7 proliferation inhibition; series mostly up to 28.7 µM
# [9] = qHTS for differential inhibitors of proliferation of Plasmodium falciparum line Dd2 (AID 1882); conditions: Potency: Plasmodium falciparum Dd2 proliferation inhibition; series mostly up to 28.7 µM;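 note: plate controls were DMSO vehicle for no effect and 0.29 µM artemisinin for full effect; nearly all actives have a fitted effect of over 65% in size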
# In short: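 SYBR Green DNA fluorescence (ex 485, em 535 nm) after overnight lysis quantifies parasite growth; compound exposure lasted 72 h at 37 C on infected red cells at 2.5% hematocrit, 0.3% parasitemia (final). Artemisinin 0.29 uM and vehicle wells define normalization.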
# [10] = biological target: Ferritin light chain (Equus caballus) (UniProt P02791); assay: qHTS Validation Assay for Identification of Novel General Anesthetics (AID 2323); conditions: horse apoferritin, anesthetic-site fluorescent probe displacement; series mostly up to 76.9 µM; note: % is set by controls: 0 for no effect and ±100 for the full control effect
# In short: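 Normalized fluorescence response, scaled between free 1-AMA and 1-AMA/apoferritin complex, fitted to a four-parameter Hill equation for concentration-effect values. Binding mix: 10 uM horse-spleen apoferritin, 50% saturated 1-AMA in PBS; read 380/535 nm after 10 min.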
# [11] = biological target: ATP-dependent DNA helicase Q1 (Homo sapiens) (UniProt P46063); assay: qHTS Validation Assay for Inhibitors of RecQ-Like Dna Helicase 1 (RECQ1) (AID 2353); conditions: recombinant RECQ1 helicase DNA unwinding assay; series mostly up to 25.6 µM;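 note: plate controls were DMSO vehicle for no effect and enzyme-free control for full effect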
# In short: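 RECQ1T1 50 nM; forked duplex (20 bp + 30-nt ss tails) 200 nM, ATP 2 mM final; pH 8.0, 2 mM MgCl2, 2.5 ug/ml poly(dI-dC); 15 min compound preincubation; discontinuous kinetic read over 2 h at RT.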
# [12] = Validation screen for small molecules that induce DNA re-replication in MCF 10A normal breast cells (AID 463097); conditions: MCF 10A cells, DNA re-replication phenotype imaging; series mostly up to 46.1 µM; note: 0% is about no effect; nearly all actives have a fitted effect of over 60% in size
# In short: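 Following 48 hr compound incubation (37 C, 5% CO2), MCF 10A cells receive Hoechst for 40 min at 37 C. Nuclei are then scanned (excitation 405 nm, emission 500-530 nm) for total fluorescence intensity.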
# [13] = Quantitative high throughput screen for delayed death inhibitors of the malarial parasite plastid, 96 hour incubation (AID 488745); conditions: Plasmodium falciparum growth; series mostly up to 28.7 µM;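 note: luciferase-expressing P. falciparum in erythrocytes at 2% hematocrit and 0.1% parasitemia; % is set by controls: 0 for no effect and ±100 for the full control effect; nearly all actives have a fitted effect of over 70% in size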
# In short: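 Readout is firefly luciferase luminescence from an integrated reporter in P. falciparum; lower signal marks inhibited growth. Cultures at 2% hematocrit and 0.1% parasitemia were treated with compound across two generations (96 h, 37 C, 5% CO2).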
# [14] = Quantitative high throughput screen for delayed death inhibitors of the malarial parasite plastid, 48 hour incubation (AID 488752); conditions: Plasmodium falciparum growth; series mostly up to 28.7 µM; note: % is set by controls: 0 for no effect and ±100 for the full control effect; nearly all actives have a fitted effect of over 65% in size
# In short: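 First, compound was pinned into RPMI 1640 medium containing 0.5% Albumax. Next, reporter-parasite-infected erythrocytes were added to 2% hematocrit and 0.1% parasitemia. After 48 h at 37 C under 5% CO2, luciferase detection reagent was added and luminescence read.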
# [15] = biological target: M-phase phosphoprotein 8 (Homo sapiens) (UniProt Q99549); assay: qHTS Validation Assay for Inhibitors for MPP8 Chromodomain Interactions with Methylated Histone Tails (AID 488949); conditions: AlphaScreen MPP8 binding to H3K9me3 peptide; series mostly up to 114 µM;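 note: 50 nM MPP8 with 50 nM peptide preformed then compounds added for 30 min; AlphaScreen signal from MPP8 chromodomain bound to biotinylated H3K9me3 peptide; top concentration of the series differs between compounds; % is set by controls: 0 for no effect and ±100 for the full control effect; nearly all actives have a fitted effect of over 55% in size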
# In short: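 Chemiluminescent proximity assay: histidine-tag capture via nickel acceptor beads, biotin peptide via streptavidin donor beads. Protein and peptide each at 50 nM, pH 7.4, with 30 min incubations at room temperature for complex formation, compound exposure and bead binding.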
# [16] = biological target: Transient receptor potential cation channel subfamily V member 1 (Homo sapiens) (UniProt Q8NER1); assay: HTS Assay for Compounds that Act as Enhancers of the Vanilloid Receptor 1 (AID 488979); conditions: TRPV1-expressing cells, enhancer of channel activity, stimulated with capsaicin at EC20; series mostly up to 41.7 µM; note: 0% is about no effect
# In short: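 TRPV1-expressing cells loaded with Fluo-8 calcium dye; compounds added and calcium influx read kinetically for 3 min (agonist phase), then capsaicin at EC20 added and read 2 min more for enhancement. Fluorescence ex 480/em 520 nm.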
# [17] = biological target: Thyrotropin receptor (Homo sapiens) (UniProt P16473); assay: qHTS Assay for Antagonists of the Thyroid Stimulating Hormone Receptor (AID 488980); conditions: TSHR-expressing cells, cAMP antagonist read-out; series mostly up to 57.5 µM; note: 0% is about no effect
# In short: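 Inhibition of TSH-stimulated cAMP accumulation was quantified by homogeneous time-resolved FRET in TSHR-transfected HEK293 cells. Agonist: TSH, 4 nM final (EC80).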
# [18] = biological target: Thyrotropin-releasing hormone receptor (Homo sapiens) (UniProt P34981); assay: qHTS for Small Molecule Agonists and Allosteric Enhancers of Human TRH Receptor: Validation Screen for Agonists (AID 493127;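 active = calcium activation more than 3 SD above the typical response in the agonist read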;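 note: intracellular calcium rise by fluo-8 fluorescence before TRH EC20 addition; 0% is about no effect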); conditions: TRH receptor agonist cell assay; at 2 µM; stronger effect = higher value
# In short: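 Compounds are added by online pintool to dye-loaded TRHR cells while fluorescence is recorded every second. A rise in calcium signal during the agonist read marks activation; a later 10 nM TRH addition (EC20) serves the separate enhancer mode.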
# [19] = biological target: Galactokinase (Homo sapiens) (UniProt P51570); assay: qHTS Validation Assay for Inhibitors of Human Galactokinase (GALK) (AID 493189); conditions: purified human GALK enzyme activity, qHTS 7-point titration; series mostly up to 57.5 µM; note: 0% is about no effect
# In short: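 Enzyme activity is inferred from ATP consumption: human GALK phosphorylates galactose (100 uM) using 35 uM ATP for 1 h at room temperature, and luciferase-based Kinase-Glo Plus reports unconsumed ATP.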
# [20] = biological target: Voltage-gated inwardly rectifying potassium channel KCNH2 (Homo sapiens) (UniProt Q12809); assay: qHTS Assay for Small Molecule Inhibitors of the Human hERG Channel Activity (AID 588834); conditions: U2OS BacMam hERG, FluxOR thallium flux fluorescence; series mostly up to 46.1 µM;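 note: top concentration of the series differs between compounds; % is set by controls: 0 for no effect and ±100 for the full control effect; lower thallium flux fluorescence means stronger hERG block; nearly all actives have a fitted effect of over 50% in size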
# In short: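 Homogeneous FluxOR thallium flux assay using hERG-expressing U2OS cells (BacMam). Compound treatment about 10 minutes preceded stimulation; reduced fluorescence taken as channel block.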
# [21] = measured here: cell count channel max response
# [22] = measured here: lipid channel max response
# [23] = measured here: PEO1 parental Z-AUC
# Sequence of DNA repair nuclease/redox regulator APEX1 (Homo sapiens) (P27695 whole entry, looked up): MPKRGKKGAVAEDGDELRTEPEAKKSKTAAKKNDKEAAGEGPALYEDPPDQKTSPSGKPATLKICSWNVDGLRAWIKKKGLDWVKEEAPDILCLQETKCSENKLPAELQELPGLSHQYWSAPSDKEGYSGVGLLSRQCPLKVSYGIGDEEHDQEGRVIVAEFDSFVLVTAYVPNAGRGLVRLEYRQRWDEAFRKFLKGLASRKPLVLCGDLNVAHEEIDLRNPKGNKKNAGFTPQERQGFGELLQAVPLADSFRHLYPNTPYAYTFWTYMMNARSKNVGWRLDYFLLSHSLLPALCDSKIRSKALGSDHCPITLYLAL
# Sequence of Thyrotropin-releasing hormone receptor (Homo sapiens) (P34981 whole entry, looked up): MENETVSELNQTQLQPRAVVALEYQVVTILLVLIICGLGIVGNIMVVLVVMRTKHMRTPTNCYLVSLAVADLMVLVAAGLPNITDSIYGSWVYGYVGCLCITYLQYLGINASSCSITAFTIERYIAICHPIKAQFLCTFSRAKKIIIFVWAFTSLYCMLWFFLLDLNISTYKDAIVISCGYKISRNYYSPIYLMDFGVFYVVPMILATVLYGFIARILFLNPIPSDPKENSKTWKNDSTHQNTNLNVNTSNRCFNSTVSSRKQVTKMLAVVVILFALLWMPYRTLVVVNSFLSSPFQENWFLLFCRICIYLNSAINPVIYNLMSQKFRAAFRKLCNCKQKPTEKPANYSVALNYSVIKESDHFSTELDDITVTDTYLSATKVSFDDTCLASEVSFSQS
# Sequence of Galactokinase (Homo sapiens) (P51570 whole entry, looked up): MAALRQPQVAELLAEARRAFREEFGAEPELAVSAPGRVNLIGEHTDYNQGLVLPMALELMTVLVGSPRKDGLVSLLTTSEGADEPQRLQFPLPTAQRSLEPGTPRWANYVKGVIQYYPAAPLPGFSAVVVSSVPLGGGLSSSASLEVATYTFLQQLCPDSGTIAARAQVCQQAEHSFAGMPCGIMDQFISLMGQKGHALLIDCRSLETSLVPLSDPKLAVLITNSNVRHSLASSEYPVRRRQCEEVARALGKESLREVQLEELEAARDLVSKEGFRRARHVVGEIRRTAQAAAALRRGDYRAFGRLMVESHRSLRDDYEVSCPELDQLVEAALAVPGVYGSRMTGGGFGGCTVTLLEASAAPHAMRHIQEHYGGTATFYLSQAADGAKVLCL
# Sequence of M-phase phosphoprotein 8 (Homo sapiens) (Q99549 whole entry, looked up): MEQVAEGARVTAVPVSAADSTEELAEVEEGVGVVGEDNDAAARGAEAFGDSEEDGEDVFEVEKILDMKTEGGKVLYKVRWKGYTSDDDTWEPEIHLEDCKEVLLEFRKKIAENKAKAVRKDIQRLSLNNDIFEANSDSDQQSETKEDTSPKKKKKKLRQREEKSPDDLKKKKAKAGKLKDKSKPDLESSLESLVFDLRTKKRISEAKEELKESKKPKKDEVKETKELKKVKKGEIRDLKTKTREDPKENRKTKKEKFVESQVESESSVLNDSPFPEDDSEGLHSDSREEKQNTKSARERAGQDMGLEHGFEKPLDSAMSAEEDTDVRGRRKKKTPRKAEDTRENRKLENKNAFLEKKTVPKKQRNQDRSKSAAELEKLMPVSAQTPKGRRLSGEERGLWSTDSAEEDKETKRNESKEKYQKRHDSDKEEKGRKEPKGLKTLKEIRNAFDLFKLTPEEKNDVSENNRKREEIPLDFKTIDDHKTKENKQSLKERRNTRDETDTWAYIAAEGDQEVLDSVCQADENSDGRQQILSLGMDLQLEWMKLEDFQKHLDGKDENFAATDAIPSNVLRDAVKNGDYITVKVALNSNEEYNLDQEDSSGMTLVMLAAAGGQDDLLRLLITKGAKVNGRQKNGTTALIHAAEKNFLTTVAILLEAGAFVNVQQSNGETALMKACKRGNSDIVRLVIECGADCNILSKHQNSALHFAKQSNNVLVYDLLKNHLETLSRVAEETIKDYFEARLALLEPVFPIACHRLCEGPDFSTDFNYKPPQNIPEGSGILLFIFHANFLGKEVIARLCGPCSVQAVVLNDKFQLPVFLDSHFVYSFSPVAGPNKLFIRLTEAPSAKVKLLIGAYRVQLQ
# Sequence of Voltage-gated inwardly rectifying potassium channel KCNH2 (Homo sapiens) (Q12809 whole entry, looked up): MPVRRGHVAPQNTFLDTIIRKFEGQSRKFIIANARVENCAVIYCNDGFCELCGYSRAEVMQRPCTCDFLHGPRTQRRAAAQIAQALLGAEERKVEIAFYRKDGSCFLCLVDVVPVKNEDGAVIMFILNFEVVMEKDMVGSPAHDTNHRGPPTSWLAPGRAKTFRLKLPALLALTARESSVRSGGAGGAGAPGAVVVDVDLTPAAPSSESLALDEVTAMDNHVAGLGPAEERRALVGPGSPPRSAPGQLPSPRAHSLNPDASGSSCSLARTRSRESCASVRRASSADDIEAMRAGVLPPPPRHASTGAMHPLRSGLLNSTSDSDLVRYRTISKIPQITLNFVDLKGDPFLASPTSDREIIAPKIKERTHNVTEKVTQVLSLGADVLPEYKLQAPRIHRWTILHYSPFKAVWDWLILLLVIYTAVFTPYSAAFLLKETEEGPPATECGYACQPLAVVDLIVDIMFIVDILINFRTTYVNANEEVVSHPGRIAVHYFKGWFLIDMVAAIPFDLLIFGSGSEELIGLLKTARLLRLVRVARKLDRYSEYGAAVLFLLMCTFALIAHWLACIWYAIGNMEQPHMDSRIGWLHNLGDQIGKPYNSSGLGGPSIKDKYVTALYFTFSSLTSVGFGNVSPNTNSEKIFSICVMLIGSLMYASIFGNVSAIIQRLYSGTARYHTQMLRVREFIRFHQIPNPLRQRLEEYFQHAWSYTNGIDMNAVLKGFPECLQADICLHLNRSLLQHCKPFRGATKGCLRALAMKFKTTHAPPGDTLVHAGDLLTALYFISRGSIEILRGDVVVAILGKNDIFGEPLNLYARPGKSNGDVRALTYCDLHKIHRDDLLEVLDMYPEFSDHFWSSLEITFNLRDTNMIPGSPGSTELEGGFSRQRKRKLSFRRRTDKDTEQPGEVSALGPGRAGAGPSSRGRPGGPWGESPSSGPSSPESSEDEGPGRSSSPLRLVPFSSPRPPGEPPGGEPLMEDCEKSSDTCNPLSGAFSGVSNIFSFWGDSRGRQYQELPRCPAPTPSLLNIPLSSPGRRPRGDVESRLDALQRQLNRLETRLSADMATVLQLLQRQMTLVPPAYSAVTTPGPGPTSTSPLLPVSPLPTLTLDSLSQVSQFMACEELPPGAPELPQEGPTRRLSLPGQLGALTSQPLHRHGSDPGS
# Sequence of Ferritin light chain (Equus caballus) (P02791 2-175 limits assumed): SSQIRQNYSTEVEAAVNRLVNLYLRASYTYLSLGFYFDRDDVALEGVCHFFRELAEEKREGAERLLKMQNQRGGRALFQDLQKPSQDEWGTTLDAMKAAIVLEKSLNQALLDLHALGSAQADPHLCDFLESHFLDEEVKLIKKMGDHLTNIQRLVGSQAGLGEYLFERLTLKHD
# Sequence of ATP-dependent DNA helicase Q1 (Homo sapiens) (P46063 whole entry, looked up): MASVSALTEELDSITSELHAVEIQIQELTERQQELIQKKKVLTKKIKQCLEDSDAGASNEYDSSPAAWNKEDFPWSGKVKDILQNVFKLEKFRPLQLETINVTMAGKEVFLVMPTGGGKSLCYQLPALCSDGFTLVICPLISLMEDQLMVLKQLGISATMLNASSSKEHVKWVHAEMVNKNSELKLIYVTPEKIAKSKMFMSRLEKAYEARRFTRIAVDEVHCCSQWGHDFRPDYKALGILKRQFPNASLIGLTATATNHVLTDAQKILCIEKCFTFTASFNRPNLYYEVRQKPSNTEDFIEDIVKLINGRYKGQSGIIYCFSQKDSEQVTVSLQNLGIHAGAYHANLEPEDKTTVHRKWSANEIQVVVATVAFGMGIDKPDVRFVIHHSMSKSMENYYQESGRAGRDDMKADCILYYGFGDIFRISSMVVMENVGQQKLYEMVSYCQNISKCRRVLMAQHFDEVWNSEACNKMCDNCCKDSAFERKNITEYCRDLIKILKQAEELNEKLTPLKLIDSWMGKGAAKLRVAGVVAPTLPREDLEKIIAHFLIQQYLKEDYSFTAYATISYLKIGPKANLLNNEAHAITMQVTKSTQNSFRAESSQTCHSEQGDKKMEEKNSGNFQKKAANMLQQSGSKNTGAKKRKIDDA
# Sequence of Transient receptor potential cation channel subfamily V member 1 (Homo sapiens) (Q8NER1 whole entry, looked up): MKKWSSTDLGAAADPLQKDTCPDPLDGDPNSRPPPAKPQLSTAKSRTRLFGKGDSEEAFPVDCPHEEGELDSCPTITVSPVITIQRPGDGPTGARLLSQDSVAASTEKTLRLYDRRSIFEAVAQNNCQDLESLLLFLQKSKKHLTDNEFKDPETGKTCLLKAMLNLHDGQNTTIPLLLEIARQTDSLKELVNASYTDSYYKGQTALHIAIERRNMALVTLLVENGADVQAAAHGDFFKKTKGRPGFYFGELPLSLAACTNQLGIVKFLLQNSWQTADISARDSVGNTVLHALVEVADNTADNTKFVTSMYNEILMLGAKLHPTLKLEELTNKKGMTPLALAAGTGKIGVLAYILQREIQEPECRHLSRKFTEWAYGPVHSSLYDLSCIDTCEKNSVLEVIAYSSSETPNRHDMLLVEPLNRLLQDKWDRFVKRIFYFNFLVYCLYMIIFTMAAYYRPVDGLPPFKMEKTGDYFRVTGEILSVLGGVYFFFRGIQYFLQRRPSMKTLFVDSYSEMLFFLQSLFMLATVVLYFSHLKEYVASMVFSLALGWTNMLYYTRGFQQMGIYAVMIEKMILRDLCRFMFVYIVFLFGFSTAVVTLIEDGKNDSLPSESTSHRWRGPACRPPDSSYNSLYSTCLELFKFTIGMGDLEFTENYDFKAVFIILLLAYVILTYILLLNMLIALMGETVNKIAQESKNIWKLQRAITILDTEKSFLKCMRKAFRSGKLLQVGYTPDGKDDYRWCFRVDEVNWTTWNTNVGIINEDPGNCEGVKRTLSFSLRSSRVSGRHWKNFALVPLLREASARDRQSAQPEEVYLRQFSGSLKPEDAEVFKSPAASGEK
structure (smiles),measurement,setting,value
O=C(CCc1ccc(O)cc1)c1c(O)cc(O)cc1O[C@@H]1O[C@H](CO)[C@@H](O)[C@H](O)[C@H]1O,"activity change, negative = inhibition",[1]; at 57.5 µM (top of the series),9.34% (inactive)
same,max response,[1]; [21],19.8%
same,max response,[1]; [22],29.9%
same,Z-AUC,[2],0.341 (inactive)
same,Z-AUC,[2]; [23],0.557
same,Z-AUC,[2]; measured here: PEO4 Z-AUC,0.754
same,"activity change, negative = inhibition",[3]; HiBiT,6.74% (inactive)
same,"activity change, negative = inhibition",[3]; Viability,1.25% (inactive)
CN(C)CCOc1ccc(-c2nc(-c3ccc4c(c3)CC/C4=N\O)c(-c3ccncc3)[nH]2)cc1,Z-AUC,[2],-0.892 (inactive)
same,Z-AUC,[2]; [23],-1.12
same,Z-AUC,[2]; measured here: PEO4 Z-AUC,-1.55
same,"activity change, negative = inhibition",[3]; HiBiT,24.4% (inactive)
same,"activity change, negative = inhibition",[3]; Viability,-15.1% (inactive)
NC(=O)c1cnc2[nH]ccc2c1NC1C2CC3C[C@H]1CC(O)(C3)C2 (some centres not stated),Z-AUC,[2],0.584 (inactive)
same,Z-AUC,[2]; [23],0.594
same,Z-AUC,[2]; measured here: PEO4 Z-AUC,0.746
same,Potency,[3]; HiBiT,2220 nM (active)
same,"activity change, negative = inhibition",[3]; Viability,-16.1% (inactive)
O=C1NC(=O)[C@@H](c2c[nH]c3ccccc23)[C@H]1c1cn2c3c(cccc13)CCC2,Z-AUC,[2],-1.13 (inactive)
same,Z-AUC,[2]; [23],-0.673
same,Z-AUC,[2]; measured here: PEO4 Z-AUC,-0.711
same,"activity change, negative = inhibition",[3]; Viability,-10.9% (inactive)
NCCC(=O)NCCc1cnc[nH]1,outcome,[4],inactive
same,"activity change, negative = inhibition",[1]; at 25.7 µM (top of the series),1.3% (inactive)
same,max response,[1]; [21],9.26%
same,max response,[1]; [22],15.5%
same,Potency,[5],inactive
same,Potency,[6],inactive
same,outcome,[7],inactive
same,Potency,[8],inactive
same,Potency,[9],inactive
same,outcome,[10],inactive
same,Potency,[11],inactive
same,outcome,[12],inactive
same,Potency,[13],inactive
same,Potency,[14],inactive
same,Potency,[15],inactive
same,outcome,[16],inactive
same,outcome,[17],inactive
same,activation,[18],1% (inactive)
same,outcome,[19],inactive
same,Potency,[20],inactive
